# Experimental data published in PubChem BioAssay AID1259422 (The Scripps Research Institute Molecular Screening Center, 2018).
# Among all 640,000 compounds or so, about 9,300 (1.5%) were called active. Rule as the data show it: active = inhibition above about 32%; inactive = the rest. The full list was thinned out, with actives kept by preference.
# Test: TEAD-YAP interaction inhibition, primary screen, TEAD-YAP interaction inhibitor project, luminescence, HEK-TIYL cells (AID 1259422);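 also: 0% = median of test compound wells and 100% = reference inhibitor wells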
# Conditions: TEAD-Gal4/YAP UAS-luciferase luminescence, at 9.12 µM, active compounds read high
row,SMILES,inhibition
1,CCOC(=O)c1c(-c2ccccc2)csc1NC(=O)CNCC(C)C,-3.7% (inactive)
2,COc1ccccc1N1CCN(S(=O)(=O)c2ccccc2[N+](=O)[O-])CC1,13% (inactive)
3,Nc1nc2c(s1)CCc1c-2no[n+]1[O-],12.3% (inactive)
4,Cc1ncn(-c2ccc(Nc3ncc(-c4cnn(C)c4)c(-c4cnn(C)c4)n3)cc2)n1,-5.05% (inactive)
5,N#C/C(=C/c1ccccc1F)C(=O)NCCc1c[nH]c2ccccc12,12.4% (inactive)
6,CCOc1ccc(Cc2c(Cl)nc(SC)nc2N(CC)CC)cc1,2.33% (inactive)
7,CCC(C)c1ccccc1NC(=O)C(C)Cl (stereo not given),-3.45% (inactive)
8,O=c1oc2ccccc2cc1-c1nnc(-c2ccccc2)o1,-51.9% (inactive)
9,O=C(CC(=O)N1CCc2ccccc21)C(=O)CC(=O)N1CCc2ccccc21,8.39% (inactive)
10,CCOC(=O)CSC1=C(C#N)C(c2ccccc2)CC(=O)N1 (stereo not given),53.9% (active)
11,COC(=O)/C=C(C(=O)OC)/C(C(=O)OC)=C1\Nc2ccccc2NC1=O,8.52% (inactive)
12,Cc1ccc2nc(-c3ccncc3)cc(C(=O)Nc3ccc4c(c3)OCCO4)c2c1,43.3% (active)
13,c1cn(-c2ccc(Nc3nc4ncnc(NC5CC5)c4[nH]3)cc2)cn1,45.5% (active)
14,CC(=O)c1ccc(NC(=O)c2sc3nc4n(c(=O)c3c2C)CCCCC4)cc1,-3.85% (inactive)
15,Cc1ccc(C(=O)Nc2ncc(Cc3ccc(Cl)cc3)s2)o1,-24.8% (inactive)
16,CCOC(=O)c1cccc(NC(=O)COc2ccccc2Br)c1,54.5% (active)
17,COc1cc(C(=O)Oc2ccccc2Cl)cc(OC)c1OC,0.19% (inactive)
18,CCOC(=O)C1=C(C)NC(C)=C(C(=O)OCC)C1c1ccc(C2C(C(=O)OCC)=C(C)NC(C)=C2C(=O)OCC)cc1,8.31% (inactive)
19,COc1ccc(OC)c(C2C=C(c3ccc(Br)cc3)Nc3ncnn32)c1 (stereo not given),3.26% (inactive)
20,COc1cc(NC(=O)c2sc3[nH]c(=O)c(C(=O)O)cc3c2N)c(OC)cc1Cl,-5.84% (inactive)
21,COc1cccc(/C=N/Nc2ncnc3nc[nH]c23)c1OC,37.2% (active)
22,COc1ccc(C(=O)Nc2cc(C)nn2-c2nc3ccccc3[nH]2)cc1[N+](=O)[O-],10.1% (inactive)
23,CCS(=O)(=O)c1ncc(Cl)c(C(=O)Nc2ccc(OC(F)F)cc2)n1,-5.89% (inactive)
24,COc1ccc(C(=O)n2nnc3ccccc32)cc1,-1.4% (inactive)
25,CCc1ccc(OCCOCCNCCN)cc1,13% (inactive)
